# Measurements published in PubChem BioAssay (EPA / NIEHS).
# The source made the active and inactive calls. The calls were made as follows: active = hit-call score of the fitted dose curve at least 0.9, where 1 is the maximum; inactive = score below 0.9.
# What was measured:
# [1] = ATG_PBREM_CIS: Attagene CIS-FACTORIAL HepG2 Assay for human Phenobarbital-responsive Enhancer Module (PBREM) (AID 2282955); conditions: HepG2 PBREM cis-reporter, Attagene multiplexed transcription; actives raise or lower the signal
# Method in brief: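 Fluorescence of labelled reporter cDNA fragments, resolved by capillary electrophoresis, gives mRNA induction in transfected HepG2 cells treated for 24 h; DMSO serves as negative control and baseline.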
# [2] = molecular target: Paired box protein Pax-6 (Homo sapiens) (UniProt P26367); test: ATG_Pax6_CIS: Attagene CIS-FACTORIAL HepG2 Assay for human Paired Box 6 (PAX6) (AID 2282956); conditions: HepG2 CIS-FACTORIAL PAX6 reporter transcription, RNA readout; actives raise or lower the signal
# Paired box protein Pax-6 (Homo sapiens), sequence (P26367 whole entry, looked up): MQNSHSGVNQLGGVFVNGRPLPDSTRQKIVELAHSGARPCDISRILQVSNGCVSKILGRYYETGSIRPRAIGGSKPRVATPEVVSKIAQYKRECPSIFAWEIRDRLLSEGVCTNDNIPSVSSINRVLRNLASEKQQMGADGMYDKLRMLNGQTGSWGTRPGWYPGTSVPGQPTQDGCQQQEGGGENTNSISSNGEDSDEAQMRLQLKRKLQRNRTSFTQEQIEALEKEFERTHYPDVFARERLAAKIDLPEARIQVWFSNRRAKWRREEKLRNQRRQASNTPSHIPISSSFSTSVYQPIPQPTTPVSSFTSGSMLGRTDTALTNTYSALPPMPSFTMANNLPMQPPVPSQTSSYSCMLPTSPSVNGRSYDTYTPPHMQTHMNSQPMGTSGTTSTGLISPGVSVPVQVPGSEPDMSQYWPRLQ
# Method in brief: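 Transient MRTU transfection of HepG2 → compound exposure 24 h → TriZol RNA, oligo(dT) RT → PCR, 6-FAM primer extension, HpaI cut → capillary electrophoresis; activity fitted both directions against DMSO.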
# [3] = ATG_PXRE_CIS: Attagene CIS-FACTORIAL HepG2 Assay for human Pregnane X Receptor Element (PXRE) (AID 2282957); conditions: HepG2 Attagene CIS-FACTORIAL PXRE reporter, mRNA; actives raise or lower the signal
# Method in brief: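 Cells: HepG2, transiently transfected reporter units under cis promoter control. Exposure: 24 h. Detection: reporter mRNA via RT-PCR/CE fluorescence; bidirectional fitting, DMSO-referenced.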
# [4] = ATG_PPRE_CIS: Attagene CIS-FACTORIAL HepG2 Assay for human Peroxisome Proliferator-activated Response Element (PPRE) (AID 2282958); conditions: HepG2 PPRE cis-element reporter, Attagene transcription factor profiling; actives raise or lower the signal
# Method in brief: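 Cells are first transfected transiently with the multiplexed reporter library, then dosed for 24 h. Total RNA is reverse-transcribed, amplified, fluorescently end-labeled and HpaI-cut before capillary electrophoresis; activity is fitted bidirectionally against DMSO controls.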
# [5] = ATG_RORE_CIS: Attagene CIS-FACTORIAL HepG2 Assay for human RAR-related Orphan Receptor Element (RORE) (AID 2282959); conditions: HepG2 Attagene cis-factorial RORE reporter, mRNA; actives raise or lower the signal
# Method in brief: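 Cells were HepG2 carrying transfected cis-regulated reporter constructs, dosed for 24 hours. Total RNA was reverse-transcribed and reporter cDNA amplified, fluorescently labeled and sized by capillary electrophoresis. Activity was fitted bidirectionally relative to DMSO.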
# [6] = ATG_Sox_CIS: Attagene CIS-FACTORIAL HepG2 Assay for human SRY-box transcription factor (SOX) (AID 2282960); conditions: HepG2 Attagene cis-factorial SOX reporter, mRNA; actives raise or lower the signal
# Method in brief: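 Transient MRTU transfection of HepG2; 24 h compound incubation; TriZol RNA, oligo(dT) RT, PCR, 6-FAM primer extension, HpaI cut, CE. Bidirectional fit, DMSO = baseline.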
# [7] = molecular target: Transcription factor Sp1 (Homo sapiens) (UniProt P08047); test: ATG_Sp1_CIS: Attagene CIS-FACTORIAL HepG2 Assay for human Specificity Protein 1 (Sp1) (AID 2282961); conditions: HepG2 Sp1 cis-reporter transcription, actives raise or lower the signal
# Transcription factor Sp1 (Homo sapiens), sequence (P08047 whole entry, looked up): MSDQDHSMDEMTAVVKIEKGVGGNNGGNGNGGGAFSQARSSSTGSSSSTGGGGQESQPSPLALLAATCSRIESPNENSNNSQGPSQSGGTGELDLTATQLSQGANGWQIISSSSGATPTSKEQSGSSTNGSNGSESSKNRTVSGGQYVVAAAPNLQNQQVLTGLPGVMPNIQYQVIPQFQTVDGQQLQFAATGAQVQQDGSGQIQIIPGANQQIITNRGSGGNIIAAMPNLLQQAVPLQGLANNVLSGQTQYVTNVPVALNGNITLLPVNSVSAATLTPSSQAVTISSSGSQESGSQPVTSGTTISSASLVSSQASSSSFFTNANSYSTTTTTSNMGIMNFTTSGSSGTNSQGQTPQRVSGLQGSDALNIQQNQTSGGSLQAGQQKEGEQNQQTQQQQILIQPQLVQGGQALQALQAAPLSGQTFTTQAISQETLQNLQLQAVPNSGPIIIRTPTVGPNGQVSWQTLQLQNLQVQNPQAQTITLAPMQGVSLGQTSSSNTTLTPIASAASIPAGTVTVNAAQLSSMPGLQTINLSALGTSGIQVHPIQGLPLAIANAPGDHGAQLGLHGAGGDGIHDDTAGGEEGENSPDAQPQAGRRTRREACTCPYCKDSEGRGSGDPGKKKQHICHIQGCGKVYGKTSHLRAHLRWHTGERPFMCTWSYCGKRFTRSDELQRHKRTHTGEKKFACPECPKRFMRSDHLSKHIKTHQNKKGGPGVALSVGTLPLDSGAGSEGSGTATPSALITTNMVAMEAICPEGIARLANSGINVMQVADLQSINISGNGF
# Method in brief: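 Endogenous Sp1 activity was gauged in human liver HepG2 cells bearing transfected reporter units under a cis-regulating promoter. After 24 h dosing, reporter mRNA was quantified by RT-PCR with capillary electrophoresis, and activity fitted bidirectionally versus DMSO.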
# [8] = ATG_SREBP_CIS: Attagene CIS-FACTORIAL HepG2 Assay for human Sterol Regulatory Element Binding (SREBP) (AID 2282962); conditions: HepG2 Attagene cis-factorial SREBP reporter, mRNA; actives raise or lower the signal
# Method in brief: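 Transfected HepG2 (cis-regulated reporter library, endogenous TFs) → compound 24 h → total RNA → oligo(dT) RT → reporter-specific PCR → FAM primer extension, HpaI cut → CE fluorescence. Fit bidirectional vs DMSO.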
# [9] = molecular target: Signal transducer and activator of transcription 3 (Homo sapiens) (UniProt P40763); test: ATG_STAT3_CIS: Attagene CIS-FACTORIAL HepG2 Assay for human Signal Transducer and Activator of Transcription 3 (STAT3) (AID 2282963); conditions: HepG2, Attagene cis-factorial STAT3 reporter transcription; actives raise or lower the signal
# Signal transducer and activator of transcription 3 (Homo sapiens), sequence (P40763 whole entry, looked up): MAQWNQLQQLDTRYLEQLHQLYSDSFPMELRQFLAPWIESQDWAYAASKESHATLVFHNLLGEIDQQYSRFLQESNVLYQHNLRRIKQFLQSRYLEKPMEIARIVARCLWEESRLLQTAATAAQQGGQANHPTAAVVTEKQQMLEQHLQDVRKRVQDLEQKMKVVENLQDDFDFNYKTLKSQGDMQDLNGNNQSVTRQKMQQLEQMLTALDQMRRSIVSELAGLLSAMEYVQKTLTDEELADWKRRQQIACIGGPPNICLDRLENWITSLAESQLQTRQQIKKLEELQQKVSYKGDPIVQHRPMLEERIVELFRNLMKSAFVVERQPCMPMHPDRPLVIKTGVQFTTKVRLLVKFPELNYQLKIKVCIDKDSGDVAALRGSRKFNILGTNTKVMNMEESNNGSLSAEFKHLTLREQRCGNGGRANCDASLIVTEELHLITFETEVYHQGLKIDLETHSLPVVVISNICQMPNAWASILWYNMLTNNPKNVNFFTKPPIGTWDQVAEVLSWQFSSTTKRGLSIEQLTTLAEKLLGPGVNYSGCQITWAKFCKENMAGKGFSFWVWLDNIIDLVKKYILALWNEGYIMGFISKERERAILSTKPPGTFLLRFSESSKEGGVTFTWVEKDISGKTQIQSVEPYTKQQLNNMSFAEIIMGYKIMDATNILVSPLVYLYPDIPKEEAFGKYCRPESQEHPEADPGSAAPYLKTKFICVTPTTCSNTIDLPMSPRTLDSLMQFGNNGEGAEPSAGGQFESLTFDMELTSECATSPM
# Method in brief: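 Transcript-level reporter assay. HepG2 transient MRTU transfection, 24 h exposure, fluorescence detection after RT-PCR and CE; DMSO baseline.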
# [10] = ATG_TA_CIS: Attagene CIS-FACTORIAL HepG2 Assay for human TA Basal Promoter (AID 2282964); conditions: HepG2 Attagene CIS-factorial TA basal promoter reporter; actives raise or lower the signal
# Method in brief: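 Fluorescence from labelled RT-PCR reporter fragments, separated by capillary electrophoresis, gives the signal. Cells: HepG2 transiently carrying multiple reporter units, 24 h chemical dosing. Gain or loss relative to DMSO.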
SMILES,outcome [1],outcome [2],outcome [3],outcome [4],outcome [5],outcome [6],outcome [7],outcome [8],outcome [9],outcome [10],AC50 [3],AC50 [6],AC50 [4],AC50 [8],AC50 [10],AC50 [1],AC50 [5],AC50 [9]
Cc1ccc([N+](=O)[O-])c(C)c1,inactive,inactive,inactive,inactive,inactive,inactive,inactive,inactive,inactive,inactive,–,–,–,–,–,–,–,–
CN(C(=O)C(F)(F)C(F)(F)C(F)(F)F)[Si](C)(C)C,inactive,inactive,inactive,inactive,inactive,inactive,inactive,inactive,inactive,inactive,–,–,–,–,–,–,–,–
CN(C)C(C)(C)CO,inactive,inactive,inactive,inactive,inactive,inactive,inactive,inactive,inactive,inactive,–,–,–,–,–,–,–,–
C=CC(=O)OCC(F)(F)C(F)(F)C(F)(F)C(F)(F)C(F)(F)C(F)(F)C(F)(F)C(F)F,inactive,inactive,–,inactive,inactive,–,inactive,inactive,inactive,inactive,38.3 µM (active),271 µM (active),–,–,–,–,–,–
Cc1cccc(C)n1,inactive,inactive,inactive,inactive,inactive,inactive,inactive,inactive,inactive,inactive,–,–,–,–,–,–,–,–
OCCC(O)CO (stereo not drawn),inactive,inactive,inactive,inactive,inactive,inactive,inactive,inactive,inactive,inactive,–,–,–,–,–,–,–,–
C=C(C)CCCC,inactive,inactive,inactive,inactive,inactive,inactive,inactive,inactive,inactive,inactive,–,–,–,–,–,–,–,–
CC(C)Nc1ccc(NC(C)C)c2c1C(=O)c1ccccc1C2=O,inactive,inactive,–,inactive,inactive,inactive,inactive,inactive,inactive,inactive,0.21 µM (active),–,–,–,–,–,–,–
CC1=CCC2C(=O)OC(=O)C2C1 (stereo not drawn),inactive,inactive,inactive,inactive,inactive,inactive,inactive,inactive,inactive,inactive,–,–,–,–,–,–,–,–
C=CC(=O)OCCC(F)(F)C(F)(F)C(F)(F)C(F)(F)F,inactive,inactive,–,inactive,inactive,inactive,inactive,inactive,inactive,inactive,43.8 µM (active),–,–,–,–,–,–,–
Nc1cc([N+](=O)[O-])cc(Cl)c1O,inactive,inactive,–,inactive,inactive,inactive,inactive,inactive,inactive,inactive,5.15 µM (active),–,–,–,–,–,–,–
CCOCN(C(=O)CS(=O)(=O)O)c1c(C)cccc1CC,inactive,inactive,–,inactive,inactive,inactive,inactive,inactive,inactive,inactive,42 µM (active),–,–,–,–,–,–,–
CC(C)(C)c1cc(CCC(=O)NCCCCCCNC(=O)CCc2cc(C(C)(C)C)c(O)c(C(C)(C)C)c2)cc(C(C)(C)C)c1O,inactive,inactive,–,inactive,inactive,inactive,inactive,inactive,inactive,inactive,0.169 µM (active),–,–,–,–,–,–,–
OCC(F)(F)C(F)(F)C(F)(F)C(F)(F)C(F)(F)C(F)(F)C(F)(F)C(F)(F)CO,inactive,inactive,–,inactive,inactive,inactive,inactive,inactive,inactive,inactive,16.6 µM (active),–,–,–,–,–,–,–
CC(C)OC(=O)COc1ccc(Cl)cc1Cl,inactive,inactive,–,inactive,inactive,inactive,inactive,inactive,inactive,inactive,68.8 µM (active),–,–,–,–,–,–,–
O=C(O)C(F)(F)OC(F)(F)C(F)(F)OC(F)(F)C(F)(F)OC(F)(F)F,inactive,inactive,inactive,–,inactive,inactive,inactive,inactive,inactive,inactive,–,–,36.4 µM (active),–,–,–,–,–
Cc1ccc(O)cn1,inactive,inactive,inactive,inactive,inactive,inactive,inactive,inactive,inactive,inactive,–,–,–,–,–,–,–,–
OCCCCl,inactive,inactive,inactive,inactive,inactive,inactive,inactive,inactive,inactive,inactive,–,–,–,–,–,–,–,–
CCN(CC)c1ccc(C=O)cc1,inactive,inactive,–,inactive,inactive,inactive,inactive,inactive,inactive,inactive,27.7 µM (active),–,–,–,–,–,–,–
CCCCCCCCn1sc(Cl)c(Cl)c1=O,inactive,inactive,–,inactive,inactive,inactive,inactive,–,inactive,–,4.27 µM (active),–,–,14.5 µM (active),8.12 µM (active),–,–,–
CC(C)(C)c1cc(CCC(=O)OCC(COC(=O)CCc2cc(C(C)(C)C)c(O)c(C(C)(C)C)c2)(COC(=O)CCc2cc(C(C)(C)C)c(O)c(C(C)(C)C)c2)COC(=O)CCc2cc(C(C)(C)C)c(O)c(C(C)(C)C)c2)cc(C(C)(C)C)c1O,inactive,inactive,–,inactive,inactive,inactive,inactive,inactive,inactive,inactive,21.3 µM (active),–,–,–,–,–,–,–
CCCCOC(=O)C(C)O (stereo not drawn),inactive,inactive,inactive,inactive,inactive,inactive,inactive,inactive,inactive,inactive,–,–,–,–,–,–,–,–
CCCCCCCC/C=C\CCCCCCCC(=O)OCC(O)CO (stereo not drawn),inactive,inactive,inactive,inactive,inactive,inactive,inactive,inactive,inactive,inactive,–,–,–,–,–,–,–,–

SMILES,outcome [1],outcome [2],outcome [3],outcome [4],outcome [5],outcome [6],outcome [7],outcome [8],outcome [9],outcome [10],AC50 [3],AC50 [6],AC50 [4],AC50 [8],AC50 [10],AC50 [1],AC50 [5],AC50 [9]
CSc1ccc(Cl)cc1,inactive,inactive,inactive,inactive,inactive,inactive,inactive,inactive,inactive,inactive,–,–,–,–,–,–,–,–
C[C@]12CC[C@H]3C(=CCc4cc(O)ccc43)[C@@H]1CCC2=O,inactive,inactive,–,inactive,inactive,inactive,inactive,inactive,inactive,inactive,26.6 µM (active),–,–,–,–,–,–,–
N#Cc1ccccc1O,inactive,inactive,inactive,inactive,inactive,inactive,inactive,inactive,inactive,inactive,–,–,–,–,–,–,–,–
O=C(Cl)C(F)(F)C(F)(F)C(F)(F)C(F)(F)C(F)(F)C(F)(F)F,inactive,inactive,inactive,–,inactive,inactive,inactive,inactive,inactive,inactive,–,–,60.3 µM (active),–,–,–,–,–
Cc1cc(=O)[nH]c(C(C)C)n1,inactive,inactive,inactive,inactive,inactive,inactive,inactive,inactive,inactive,inactive,–,–,–,–,–,–,–,–
O=C=Nc1cccc2c(N=C=O)cccc12,inactive,inactive,–,inactive,inactive,inactive,inactive,inactive,inactive,inactive,1.82 µM (active),–,–,–,–,–,–,–
O=C(F)C1(F)C(F)(F)C(F)(F)C(F)(F)C(F)(F)C1(F)F,inactive,inactive,inactive,inactive,inactive,inactive,inactive,inactive,inactive,inactive,–,–,–,–,–,–,–,–
CCCCCCCCCCCCC[N+](C)(C)Cc1ccccc1,inactive,inactive,inactive,inactive,inactive,inactive,inactive,inactive,inactive,inactive,–,–,–,–,–,–,–,–
CCN(CC)c1ccc(N=Nc2ccccc2)cc1,–,inactive,–,–,–,inactive,inactive,inactive,–,inactive,3.99 µM (active),–,4.8 µM (active),–,–,8.89 µM (active),8.12 µM (active),27.6 µM (active)
CC1=CCC(=O)O1,inactive,inactive,–,inactive,inactive,inactive,inactive,inactive,inactive,inactive,26.7 µM (active),–,–,–,–,–,–,–
O=C(O)CCC(F)(F)C(F)(F)C(F)(F)F,inactive,inactive,inactive,inactive,inactive,inactive,inactive,inactive,inactive,inactive,–,–,–,–,–,–,–,–
OCC(O)CC(F)(F)C(F)(F)C(F)(F)C(F)(F)F (stereo not drawn),inactive,inactive,inactive,inactive,inactive,inactive,inactive,inactive,inactive,inactive,–,–,–,–,–,–,–,–
CCCCOC(=O)[C@H](C)O,inactive,inactive,inactive,inactive,inactive,inactive,inactive,inactive,inactive,inactive,–,–,–,–,–,–,–,–
Cc1ccc2c(c1)OCC(=O)CO2,inactive,inactive,–,inactive,inactive,inactive,inactive,inactive,inactive,inactive,77 µM (active),–,–,–,–,–,–,–
Cc1cc(O)c(C(C)(C)C)cc1C(C)(C)C,inactive,inactive,–,inactive,inactive,inactive,–,–,inactive,inactive,2.92 µM (active),–,–,8.33 µM (active),–,–,–,–
CN(N=O)C(=O)N[C@@H]1[C@@H](O)[C@H](O)[C@@H](CO)O[C@@H]1O,inactive,inactive,inactive,inactive,inactive,inactive,–,inactive,inactive,inactive,–,–,–,–,–,–,–,–
CCOC(OCC)OCC,inactive,inactive,–,inactive,inactive,inactive,–,inactive,inactive,inactive,28 µM (active),–,–,–,–,–,–,–
CCCCCCCCCCCC(=O)Cl,inactive,inactive,inactive,–,inactive,inactive,inactive,–,–,inactive,–,–,49.9 µM (active),41.2 µM (active),–,–,–,–
O=c1[nH]cccc1O,inactive,inactive,inactive,inactive,inactive,inactive,inactive,inactive,–,inactive,–,–,–,–,–,–,–,–
C=CCOC(=O)CC(C)C,inactive,inactive,inactive,inactive,inactive,inactive,inactive,inactive,–,inactive,–,–,–,–,–,–,–,–
Nc1c(Br)cc([N+](=O)[O-])cc1Br,inactive,inactive,–,inactive,inactive,inactive,–,inactive,inactive,inactive,26.7 µM (active),–,–,–,–,–,–,–
CN1CN(C)CN(C)C1,inactive,inactive,–,inactive,inactive,inactive,inactive,inactive,inactive,inactive,49.5 µM (active),–,–,–,–,–,–,–
